In PubChem BioAssay (EPA / NIEHS):
The source made the active and inactive calls. How the source made its calls: active means hit-call score of the fitted dose curve at least 0.9, where 1 is the maximum; inactive means score below 0.9.

Assay: CCTE_Mundy_HCI_Cortical_Synap_Neur_Matur_BPCount: CCTE's Synaptogenesis and Neurite Maturation Assay in rat cortical cells for Branch Point Count, Mundy Lab (AID 2284211)
Protocol: CCTE_Mundy_HCI_Cortical_Synap&Neurite_Matur is a multiplexed, cell-based-readout assay that uses rat primary cortical cells with measurements taken at 288.33 hours after chemical dosing in a microplate: 96-well plate.CCTE_Mundy_HCI_Cortical_Synap_Neur_Matur_BPCount is one of eight components of the CCTE_Mundy_HCI_Cortical_Synap&Neurite_Matur assay. It measures synaptogenesis and neurite maturation related to number of branch points using High Content Imaging of fluorescently labelled markers.[…] Using a type of morphology reporter, loss -of-signal activity can be used to understand developmental effects.
Cells are plated onto 96 well plates and allowed 2 hr for attachment to the substrate. At days in vitro (DIV) 5, Cytosine Arabinoside (AraC) is added to arrest glial cell growth. Chemicals are dosed and a media change is performed at DIV 7 of differentiation and is continued through DIV 12 when the experiment is terminated. Cells are fixed with […] and Hoechst Dye. Cells are stained using Millipore Mouse anti-MAP2MAB3418 (1:800) and Millipore Rabbit anti-Synaptophysinsc-1750 (1:250) primary antibodies and Alexa Fluor-488 goat anti-mouse and AlexaFluor-546 goat anti-rabbit secondary antibodies to label neuronal cell nuclei, synapses and neurites. A Cellomics ArrayScan VTi HCS Reader is used for automated image acquisition and analysis of neurite outgrowth.

outcome, inactive:
CC(=O)N[C@@H](CC(=O)O)C(=O)O
C[C@@H]1CC[C@@H](C(C)(C)O)[C@H](O)C1
CCc1ccccc1
F
O=C1CC2(CCCC2)CC(=O)N1CCCCN1CCN(c2ncccn2)CC1
CC(C)O
CCCCCC=C(C)C(CC)CCO (centres undefined)
CCCCCC(C)(CC)C(=O)NC (centres undefined)
CC(C)c1nn(C(=O)NC(C)(C)C)c(=O)n1N
Cc1[nH]n(C)c(=O)c1C(=O)c1ccc(C(F)(F)F)cc1S(C)(=O)=O

AC50, active:
C[C@@H]1CCO[C@H]2Cn3cc(C(=O)NCc4ccc(F)cc4F)c(=O)c(O)c3C(=O)N12 1.14 µM
BrC1CC(Br)CC(Br)CC(Br)CC(Br)CC(Br)C1 (centres undefined) 3.17 µM
CC(CNC(=S)[S-])NC(=S)[S-].[Zn+2] (centres undefined) 50 µM
[O]=[V]([OH])([OH])[OH] 12.2 µM
